Results published in PubChem BioAssay (NCI).
“And” between values parts separate entries of the source, which are not always exact repeats. Identical values can stand only once. About 83,000 compounds went through this panel and 20% of them were active in at least one assay; those are over-represented in the sample as a whole.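 Percent growth is the endpoint: 0 to 100 indicates growth inhibition (40 means 60% inhibition), 0 means no net growth, and negative values indicate cell death.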 The source made the active and inactive calls. How the source made its calls: active means growth percent below 10; inactive means the rest.

What follows are molecules tested on DU-145 prostate (assay: NCI-60 one-dose screen, 48 h (100 = growth as untreated, 0 = no growth, -100 = all killed)). Settings: 10 µM unless noted.

| SMILES | growth |
| --- | --- |
| O=C(Nc1ccccc1C(=O)N/N=C(\c1ccccc1)c1ccccn1)c1ccccc1 | 14.1% (inactive) |
| FC(F)(F)Sc1ccc(/C=C/c2cc(/C=C/c3ccc(SC(F)(F)F)cc3)n(-c3ccccc3)n2)cc1 | 108% (inactive) |
| Cc1ccc(-c2nc3nc(-c4ccc(Cl)cc4)nc(N4CCCNCC4)c3o2)cc1 | -21.9% (active) |
| CN1CCN(c2ccc(/C=C/C(=O)c3ccc(O)cc3)cc2)CC1 | 93.2% (inactive) |
| COc1ccc(/C(C)=C(\c2ccc(OCCN3CCOCC3)cc2)c2ccc(OC(=O)C3CCCCC3)cc2)cc1 | 95.7% (inactive) |
| CS(=O)(=O)Nc1cc(-c2ccc3ncnc(Nc4ccc(F)c(Cl)c4)c3c2)cnc1Cl | 16.3% (inactive) |
| CCOc1ccc(C(=O)Cc2ccccc2)cc1 | 105% (inactive) and 112% (inactive) |
| CCCc1cc(C(N)=S)ccn1 | 109% (inactive) |
| COc1ccc(-c2ccc(-c3ccc(C(=N)N)cn3)s2)cc1Cl | -47% (active) |
| Nc1nc(CSc2n[nH]c(N)n2)nc(Nc2ccccc2)n1 | 104% (inactive) |
| COC(=O)c1nc(-c2ccccc2)oc1S(=O)(=O)N(C)CCO | 65.4% (inactive) |
| Nc1nc(Cl)nc2c1ncn2C1OC(CO)C(O)C1O (stereo not given) | 64.8% (inactive) and 44.9% (inactive) |
| Cc1ccc(NC(=O)c2sc3nc(C)c(C(=O)c4ccccc4)cc3c2N)cc1 | 95.4% (inactive) |
| O=Nc1ccc(NO)c2ccccc12 | 107% (inactive) and 98% (inactive) |
| N=C1/C(=C2\NC3C=CC=CC3S2)C(c2ccc(Cl)cc2)C2C(=O)N(c3ccccc3)C(=S)N12 (stereo not given) | 114% (inactive) |
| COc1cccc(C2C(C#N)=C(N)Oc3cc(OCCCCCC[P+](c4ccccc4)(c4ccccc4)c4ccccc4)ccc32)c1 (stereo not given) | 1.62% (active) |
| C=C1CC[C@@H]2[C@](C)(COC(C)=O)[C@H](OC(C)=O)CC[C@@]2(C)[C@@H]1CC(Nc1ccc(S(=O)(=O)Nc2nccs2)cc1)C1=CCOC1=O (stereo not given in full) | 22.3% (inactive) |
| CCNC(=O)Oc1ccc(/C(=C(/C)Cc2ccc(OC)cc2)c2ccc(OCCN(CC)CC)cc2)cc1 | 77.3% (inactive) |
| O=C1OCC2=C1C(c1cccc(C(F)(F)F)c1)c1cc3c(cc1N2CCO)CCC3 (stereo not given) | -6.77% (active) |
| O=C(Nc1ccc2ccccc2c1)c1cc2ccccc2cc1O | 13.3% (inactive) |
| CCOC(=O)c1nnn(Cc2cc(=O)oc3c2ccc2ccccc23)c1C | 103% (inactive) |
| CCC(=O)Oc1cc(Cl)c(Cl)cc1Cl | 103% (inactive) |
| COc1ccc(C(=O)c2ccc(OC)c(OC)c2OC)cc1 | 25.9% (inactive) and 6.1% (active) |
| Cn1cc(-c2nonc2-c2cn(C)c3ccc(Br)cc23)c2ccccc21 | 53% (inactive) |
| CC(C)(C)c1cc(NC(=O)Nc2ccc(-c3cn4c(n3)sc3cc(OCCN5CCOCC5)ccc34)cc2)no1 | 35.5% (inactive) and 45.5% (inactive) |
